A number with no mark means an inactive call. Records with an inconclusive call do not appear. The source made the active and inactive calls. Unless noted, the call rests on the fitted dose curve; in most records, active means well fitted curve in the direction sought with a large enough effect; inconclusive means small, poorly fitted or top-dose-only effect, or another doubt; inactive means no such curve, though single readings can be large; an effect the other way counts as inactive or inconclusive.
Experiments:
[1] = biological target: Lysosomal acid glucosylceramidase (Homo sapiens) (UniProt P04062); assay: Glucocerebrosidase-p2 (AID 348; in the data active means potency below about 10 µM; further: potency means the concentration at half of the fitted maximal effect); settings: purified GBA, blue fluorogenic substrate, 40 min
Outline: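 Normal human glucocerebrosidase (0.2 nM) with blue fluorogenic substrate (80 uM final) in citrate/phosphate pH 5.9 with 10mM sodium taurocholate, 0.01% tween-20; 40 min RT, NaOH/glycine stop; fluorescence Ex 365/Em 440; AC50 from a titration from 0.6 nM upwards.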

[2] = NFAT Signaling Pathway (AID 444; active means well fitted curve in either direction with a large enough effect, not every such curve was filed as active;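 further: carbachol stimulus at about its EC50 of 1 µM final; on the % scale 0 is the no-effect control and ±100 the full control effect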); settings: Jurkat NFAT-bla M1, carbachol, beta-lactamase ratio, 5 h; at 7.69 µM (top of the series) unless noted
Outline: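 Read-out: CCF4 FRET ratio (460 nm/530 nm) after 1 h RT dye loading, used for %activity and AC50 from titration series. Cells: Jurkat NFAT-β-lactamase/M1 line, treated with compound plus 1 uM carbachol for 5 h, 37 °C.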

[3] = Stat Signaling Pathway (AID 446; active means well fitted curve in either direction with a large enough effect, not every such curve was filed as active;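 further: ME-180 cervical cancer cells given 40 pM IL-6 alongside compound; SIE-controlled beta-lactamase reporter measured as 460/530 nm FRET emission ratio; on the % scale 0 is the no-effect control and ±100 the full control effect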); settings: ME-180 SIE beta-lactamase reporter, IL-6 stimulated, 5 h; at 7.69 µM (top of the series) unless noted
Outline: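 Compound effects on IL-6-induced STAT reporter activity were measured in ME-180 cells. After overnight culture, cells were co-treated with 40 pM IL-6 for 5 hrs before beta-lactamase substrate loading at room temperature.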

[4] = biological target: Glucocorticoid receptor (Homo sapiens) (UniProt P04150); assay: GR-GFP Redistribution (AID 450;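 active means compounds whose dose series gives a full or clear partial fitted curve of increased nuclear translocation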; further: potency means the concentration at half of the fitted maximal effect); settings: U2OS GR-GFP nuclear translocation, laser cytometry, 2 h
[5] = biological target: Glucocorticoid receptor (Homo sapiens) (UniProt P04150); assay: GR-EFC Redistribution (AID 451; calls by dose curve; further: potency means the concentration at half of the fitted maximal effect); settings: CHO-K1 GR-EFC translocation, beta-gal luminescence, 2 h
Outline: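 Translocation of GR-ED fusion to nuclear EA restores b-gal, read by luminescence after 1 h room-temperature detection. Engineered CHO-K1 biosensor cells, 1,000/well, exposed 2 h at 37 C to titrations up to 46 uM final.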

[6] = biological target: Mitogen-activated protein kinase 10 (Mus musculus) (UniProt Q61831); assay: JNK3 AlphaScreen Assay (AID 530; active means well fitted curve in either direction with a large enough effect, not every such curve was filed as active;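 further: kinase came from lysate of stimulated human HepG2 cells; signal reports phosphorylation of biotinylated GST-cJun 1-79 at Ser73 with 10 µM ATP; on the % scale 0 is the no-effect control and ±100 the full control effect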); settings: JNK3 lysate, c-Jun phosphorylation; series mostly up to 57.1 µM
Outline: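 Kinase buffer: 20 mM Tris-HCl pH 7.6, 10 mM MgCl2, 1 mM DTT, 0.1 mM Na3VO4, 0.01% Tween-20; ATP 10 uM. Substrate biotin-GST-cJun(1-79), enzyme from activated HepG2 lysates. Detection by Ser73 phospho-antibody AlphaScreen.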

[7] = biological target: 3',5'-cyclic-AMP phosphodiesterase 4B (Homo sapiens) (UniProt Q07343); assay: qHTS Assay for Inhibitors of PDE-IV (AID 607; active means well fitted activation curve with a large enough effect in the main read-out, with a control signal flat, not every such curve was filed as active; further: % of control where 0% means no effect); settings: HEK293 ACTOne CNG channel cells, membrane potential fluorescence; series mostly up to 22.9 µM
Outline: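 ACTOne HEK293 cells carry a modified cAMP-gated CNG channel and express endogenous PDE4; plated 1000 cells/well, compounds up to 22.9 uM final. Membrane-potential dye fluorescence (ex 535/em 590) was read; parental cells received 10 uM forskolin + 100 uM RO 20-1724.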

[8] = biological target: Dual specificity protein kinase CLK4 (Homo sapiens) (UniProt Q9HAZ1); assay: qHTS Assay for Inhibitors of CDC-like Kinase 4 (Kinase-Glo Assay) (AID 1770); settings: recombinant Clk4, Kinase-Glo ATP depletion luminescence; series mostly up to 66.7 µM; further: nearly all actives have a fitted effect of over 65% in size; further: potency means the concentration at half of the fitted maximal effect
Outline: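 Clk4 25 nM, RS peptide 100 uM, ATP 1 uM, pH 7.5 Tris, 10 mM MgCl2, 2.5 mM DTT; 4.5 h RT; ATP depletion read by Kinase-Glo luminescence.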

[9] = biological target: Dual specificity protein kinase CLK4 (Homo sapiens) (UniProt Q9HAZ1); assay: qHTS Assay for Inhibitors of CDC-like Kinase 4 (ADP-Glo Assay) (AID 1771); settings: recombinant CLK4, ADP-Glo luminescence; series mostly up to 80 µM; further: nearly all actives have a fitted effect of over 70% in size; further: potency means the concentration at half of the fitted maximal effect
Outline: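 25 nM Clk4, 100 uM RS peptide, 1 uM ATP (final); 2 mM MgCl2, 0.5 mM EGTA, 2.5 mM DTT, 0.01% Triton X-100; 1 hr RT. ADP-Glo readout: ATP depletion 45 min, conversion/luciferase 30 min, luminescence.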

[10] = Primary qHTS for small molecule stabilizers of the endoplasmic reticulum resident proteome: Secreted ER Calcium Modulated Protein (SERCaMP) assay (AID 1508630); settings: SH-SY5Y GLuc-SERCaMP (Gaussia luciferase released on ER calcium loss) secretion, thapsigargin, luminescence; series mostly up to 38.4 µM; further: on the % scale 0 is the no-effect control and ±100 the full control effect
Outline: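 The SH-SY5Y reporter protocol was run at 3 concentrations up to 38.3 uM (primary) or 11 concentrations (follow-up): 16 h compound, 100 nM thapsigargin for 4 h, then extracellular luciferase luminescence.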

[11] = biological target: Cytochrome P450 1A2 (Homo sapiens) (UniProt P05177); assay: p450-cyp1a2 (AID 410; calls by dose curve; further: potency means the concentration at half of the fitted maximal effect); settings: recombinant CYP1A2, luciferin-ME demethylation, luminescence; series mostly up to 57 µM
Outline: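 20nM CYP1A2, 100uM Luciferin-ME (=Km), 100mM KPO4; cpd 10 min RT; +NADPH regen, 60 min RT; stop/detect 20 min; luminescence. Normalized to furafylline 57 uM = full inhibition.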

[12] = biological target: Ubiquitin carboxyl-terminal hydrolase 1 (Homo sapiens) (UniProt O94782); assay: Inhibitors of USP1/UAF1: Pilot qHTS (AID 504865); settings: purified USP1/UAF1, Ub-rhodamine cleavage fluorescence; series mostly up to 54.9 µM; further: nearly all actives have a fitted effect of over 35% in size; further: potency means the concentration at half of the fitted maximal effect
Outline: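 Enzyme-free wells gave the negative control, while test wells held 1nM USP1/UAF1 preincubated with compound for 15 min at room temperature. Ub-Rho at 150nM final started the reaction, and fluorescence at 480/540 nm was recorded kinetically.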

[13] = AP1 Signaling Pathway (AID 357; active means well fitted curve in either direction with a large enough effect, not every such curve was filed as active); settings: ME-180 AP-1-bla reporter, EGF-induced, beta-lactamase ratio, 5 h; at 7.69 µM (top of the series) unless noted
Outline: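 A ratiometric CCF4 readout (405 nm excitation; 460 and 530 nm emission) quantified AP-1-driven beta-lactamase in ME-180 cells after 5 h with compound and EC50 EGF; AC50 values were derived for activators and inhibitors.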

[14] = biological target: Cytochrome P450 3A4 (Homo sapiens) (UniProt P08684); assay: qHTS Assay for Activators of Cytochrome P450 3A4 (AID 885); settings: recombinant CYP3A4, Luciferin-PPXE luminescence, 60 min; series mostly up to 57.1 µM; further: nearly all actives have a fitted effect of over 65% in size
Outline: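 CYP3A4 activity: Luciferin-PPXE O-dealkylation, 25uM substrate, 200mM KPO4, RT throughout. Read-out is luciferase luminescence; higher values reflect activation.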

[15] = qHTS Assay for Identification of Small Molecule Agonists for Hypoxia Response Element Signaling Pathway (AID 914; active means well fitted activation curve with a large enough effect in the signal ratio, with a control signal flat, not every such curve was filed as active; the % refers to the signal ratio; further: % of control where 0% means no effect); settings: ME-180 (cervical carcinoma) HRE-bla reporter, beta-lactamase ratio, CoCl2, 17 h; activation: hits give high values
Outline: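 HRE-bla ME-180 cells with beta-lactamase reporter under hypoxia response element, compounds with EC50 CoCl2 for 17 hours at 37 C. CCF4 substrate, 460nm/530nm emission ratio gave %Activity; AC50 from titration series.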

[16] = biological target: Cytochrome P450 3A4 (Homo sapiens) (UniProt P08684); assay: qHTS Assay for Inhibitors and Substrates of Cytochrome P450 3A4 (AID 884); settings: recombinant CYP3A4, Luciferin-PPXE luminescence; series mostly up to 57.1 µM; further: potency means the concentration at half of the fitted maximal effect; nearly all actives have a fitted effect of over 50% in size
Outline: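 Luminescent readout of luciferin produced by CYP3A4 (20 nM) dealkylation of Luciferin-PPXE, 25 uM (its KM). NADPH-driven reaction ran 60 min at RT after 10 min compound preincubation; data scaled to 57 uM ketoconazole as 100% inhibition.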

[17] = biological target: Cytochrome P450 2C19 (Homo sapiens) (UniProt P33261); assay: qHTS Assay for Inhibitors and Substrates of Cytochrome P450 2C19 (AID 899); settings: recombinant CYP2C19, luciferin-H EGE luminescence; series mostly up to 57.1 µM; further: potency means the concentration at half of the fitted maximal effect; nearly all actives have a fitted effect of over 60% in size
Outline: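 5nM enzyme + 10uM Luciferin-H EGE (=KM), 50mM KPO4; cpd pin-transferred, 10 min 37C; NADPH regen, 60 min 37C; stopped w/ luciferin detection reagent, 20 min; luminescence. Normalized to 57uM ketoconazole (AC100).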

Lysosomal acid glucosylceramidase (Homo sapiens), sequence (P04062 whole entry, looked up): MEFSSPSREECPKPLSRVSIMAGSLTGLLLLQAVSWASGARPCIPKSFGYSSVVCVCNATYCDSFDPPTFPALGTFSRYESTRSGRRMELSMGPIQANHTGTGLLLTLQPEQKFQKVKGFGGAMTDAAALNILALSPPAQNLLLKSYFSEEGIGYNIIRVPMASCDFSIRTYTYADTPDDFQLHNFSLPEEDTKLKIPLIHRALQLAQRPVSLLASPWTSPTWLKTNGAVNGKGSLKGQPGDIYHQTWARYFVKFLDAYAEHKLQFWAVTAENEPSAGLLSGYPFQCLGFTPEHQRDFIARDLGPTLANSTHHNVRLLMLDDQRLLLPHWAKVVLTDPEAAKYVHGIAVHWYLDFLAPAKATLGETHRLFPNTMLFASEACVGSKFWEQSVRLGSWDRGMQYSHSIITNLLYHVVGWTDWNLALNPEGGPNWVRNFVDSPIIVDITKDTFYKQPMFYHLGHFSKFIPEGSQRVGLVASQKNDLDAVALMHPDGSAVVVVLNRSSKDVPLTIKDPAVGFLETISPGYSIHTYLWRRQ
3',5'-cyclic-AMP phosphodiesterase 4B (Homo sapiens), sequence (Q07343 whole entry, looked up): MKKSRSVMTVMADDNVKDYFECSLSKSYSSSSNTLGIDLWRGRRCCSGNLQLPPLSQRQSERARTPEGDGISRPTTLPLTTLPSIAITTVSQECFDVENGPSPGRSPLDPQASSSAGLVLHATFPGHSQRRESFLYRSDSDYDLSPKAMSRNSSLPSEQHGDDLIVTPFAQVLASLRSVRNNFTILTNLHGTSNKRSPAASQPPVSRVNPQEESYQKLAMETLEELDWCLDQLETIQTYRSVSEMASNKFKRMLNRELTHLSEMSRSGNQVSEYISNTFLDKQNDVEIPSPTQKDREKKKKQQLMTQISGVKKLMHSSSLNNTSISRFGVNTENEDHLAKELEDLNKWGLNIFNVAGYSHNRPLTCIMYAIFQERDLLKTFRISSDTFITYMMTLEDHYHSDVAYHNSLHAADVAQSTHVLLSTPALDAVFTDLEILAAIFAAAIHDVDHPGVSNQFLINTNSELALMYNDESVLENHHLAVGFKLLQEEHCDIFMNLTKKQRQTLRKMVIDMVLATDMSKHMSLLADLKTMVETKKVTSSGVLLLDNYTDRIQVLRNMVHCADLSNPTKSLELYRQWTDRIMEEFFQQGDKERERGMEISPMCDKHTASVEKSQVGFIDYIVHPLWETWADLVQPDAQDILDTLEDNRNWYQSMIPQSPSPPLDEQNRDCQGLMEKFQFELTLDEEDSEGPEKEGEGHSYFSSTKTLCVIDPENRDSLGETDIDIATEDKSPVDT
Glucocorticoid receptor (Homo sapiens), sequence (P04150 whole entry, looked up, the tested form may be a part): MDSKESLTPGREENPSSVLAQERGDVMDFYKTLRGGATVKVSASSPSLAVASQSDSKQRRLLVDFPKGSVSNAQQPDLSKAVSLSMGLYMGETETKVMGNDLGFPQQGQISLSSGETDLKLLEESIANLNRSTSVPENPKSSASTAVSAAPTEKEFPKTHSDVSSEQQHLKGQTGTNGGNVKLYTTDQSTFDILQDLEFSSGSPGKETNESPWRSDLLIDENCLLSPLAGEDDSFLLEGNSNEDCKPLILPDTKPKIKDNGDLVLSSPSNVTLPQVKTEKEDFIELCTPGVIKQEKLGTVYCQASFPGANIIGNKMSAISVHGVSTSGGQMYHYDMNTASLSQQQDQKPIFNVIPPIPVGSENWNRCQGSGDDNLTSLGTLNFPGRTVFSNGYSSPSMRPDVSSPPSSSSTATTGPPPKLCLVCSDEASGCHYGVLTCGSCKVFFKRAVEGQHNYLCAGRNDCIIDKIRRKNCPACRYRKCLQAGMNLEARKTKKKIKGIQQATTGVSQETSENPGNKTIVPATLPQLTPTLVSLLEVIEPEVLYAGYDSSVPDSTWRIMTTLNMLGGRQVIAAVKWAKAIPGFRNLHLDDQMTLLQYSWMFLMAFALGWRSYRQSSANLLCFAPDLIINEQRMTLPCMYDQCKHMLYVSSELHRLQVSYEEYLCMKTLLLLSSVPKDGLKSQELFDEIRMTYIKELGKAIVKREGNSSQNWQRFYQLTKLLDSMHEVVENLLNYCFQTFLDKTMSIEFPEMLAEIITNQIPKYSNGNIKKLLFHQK
Ubiquitin carboxyl-terminal hydrolase 1 (Homo sapiens), sequence (O94782 whole entry, looked up): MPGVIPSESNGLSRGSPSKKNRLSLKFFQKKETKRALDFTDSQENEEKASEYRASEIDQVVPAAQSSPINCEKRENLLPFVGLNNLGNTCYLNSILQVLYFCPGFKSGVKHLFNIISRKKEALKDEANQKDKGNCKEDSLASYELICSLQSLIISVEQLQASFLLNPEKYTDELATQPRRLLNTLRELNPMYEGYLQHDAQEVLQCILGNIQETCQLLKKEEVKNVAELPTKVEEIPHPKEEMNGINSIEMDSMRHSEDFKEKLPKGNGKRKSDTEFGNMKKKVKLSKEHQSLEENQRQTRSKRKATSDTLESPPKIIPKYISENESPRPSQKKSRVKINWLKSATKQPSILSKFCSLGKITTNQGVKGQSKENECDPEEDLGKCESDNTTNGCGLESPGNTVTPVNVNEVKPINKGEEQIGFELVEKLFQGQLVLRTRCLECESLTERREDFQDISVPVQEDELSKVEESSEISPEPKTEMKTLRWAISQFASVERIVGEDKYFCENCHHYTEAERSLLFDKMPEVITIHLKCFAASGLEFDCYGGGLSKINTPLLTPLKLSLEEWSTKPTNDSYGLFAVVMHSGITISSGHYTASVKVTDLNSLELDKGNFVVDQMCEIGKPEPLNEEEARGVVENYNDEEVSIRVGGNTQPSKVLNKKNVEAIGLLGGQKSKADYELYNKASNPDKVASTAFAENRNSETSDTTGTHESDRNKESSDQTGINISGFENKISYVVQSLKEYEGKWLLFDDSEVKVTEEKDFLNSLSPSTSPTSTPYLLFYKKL
Cytochrome P450 1A2 (Homo sapiens), sequence (P05177 whole entry, looked up): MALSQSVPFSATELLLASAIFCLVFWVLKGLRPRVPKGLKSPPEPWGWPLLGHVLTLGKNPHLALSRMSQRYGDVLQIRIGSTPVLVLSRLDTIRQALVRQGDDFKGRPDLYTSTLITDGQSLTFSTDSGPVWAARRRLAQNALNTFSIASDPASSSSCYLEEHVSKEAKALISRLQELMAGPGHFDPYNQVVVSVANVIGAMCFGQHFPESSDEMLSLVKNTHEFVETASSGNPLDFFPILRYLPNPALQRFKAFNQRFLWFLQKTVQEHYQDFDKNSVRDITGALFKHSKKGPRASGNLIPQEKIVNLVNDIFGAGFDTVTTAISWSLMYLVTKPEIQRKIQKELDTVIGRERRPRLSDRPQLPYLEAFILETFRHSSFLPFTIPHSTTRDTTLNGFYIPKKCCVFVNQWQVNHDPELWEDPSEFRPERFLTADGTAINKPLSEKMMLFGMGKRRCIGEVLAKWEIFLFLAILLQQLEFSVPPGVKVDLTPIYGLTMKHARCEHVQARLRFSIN
Dual specificity protein kinase CLK4 (Homo sapiens), sequence (Q9HAZ1 whole entry, looked up): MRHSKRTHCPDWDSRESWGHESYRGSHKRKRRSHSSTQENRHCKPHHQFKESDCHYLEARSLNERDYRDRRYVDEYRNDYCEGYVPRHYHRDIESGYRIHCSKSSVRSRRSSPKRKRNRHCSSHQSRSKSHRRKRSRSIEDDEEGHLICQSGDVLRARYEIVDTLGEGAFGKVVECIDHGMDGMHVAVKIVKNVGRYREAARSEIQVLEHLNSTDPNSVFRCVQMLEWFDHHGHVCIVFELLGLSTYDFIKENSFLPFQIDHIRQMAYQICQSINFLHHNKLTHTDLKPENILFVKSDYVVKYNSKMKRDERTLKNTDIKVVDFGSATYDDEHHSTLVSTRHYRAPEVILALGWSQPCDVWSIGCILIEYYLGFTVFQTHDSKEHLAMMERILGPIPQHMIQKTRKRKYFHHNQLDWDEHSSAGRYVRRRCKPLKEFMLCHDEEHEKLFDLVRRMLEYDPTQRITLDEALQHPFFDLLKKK
Cytochrome P450 3A4 (Homo sapiens), sequence (P08684 whole entry, looked up): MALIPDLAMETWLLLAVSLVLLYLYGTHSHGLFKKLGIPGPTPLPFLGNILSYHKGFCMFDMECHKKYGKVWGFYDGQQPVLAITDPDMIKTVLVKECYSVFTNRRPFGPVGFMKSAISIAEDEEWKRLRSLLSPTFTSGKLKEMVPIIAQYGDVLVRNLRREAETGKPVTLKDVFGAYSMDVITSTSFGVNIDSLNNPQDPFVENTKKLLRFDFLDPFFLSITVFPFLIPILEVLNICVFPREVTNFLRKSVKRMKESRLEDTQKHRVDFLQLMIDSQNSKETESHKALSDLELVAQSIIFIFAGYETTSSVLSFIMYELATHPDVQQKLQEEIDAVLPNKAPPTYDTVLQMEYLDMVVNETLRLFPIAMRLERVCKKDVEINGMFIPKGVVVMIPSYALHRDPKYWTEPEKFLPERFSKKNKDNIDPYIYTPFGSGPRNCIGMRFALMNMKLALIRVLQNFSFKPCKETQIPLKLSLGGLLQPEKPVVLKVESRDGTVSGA
Cytochrome P450 2C19 (Homo sapiens), sequence (P33261 whole entry, looked up): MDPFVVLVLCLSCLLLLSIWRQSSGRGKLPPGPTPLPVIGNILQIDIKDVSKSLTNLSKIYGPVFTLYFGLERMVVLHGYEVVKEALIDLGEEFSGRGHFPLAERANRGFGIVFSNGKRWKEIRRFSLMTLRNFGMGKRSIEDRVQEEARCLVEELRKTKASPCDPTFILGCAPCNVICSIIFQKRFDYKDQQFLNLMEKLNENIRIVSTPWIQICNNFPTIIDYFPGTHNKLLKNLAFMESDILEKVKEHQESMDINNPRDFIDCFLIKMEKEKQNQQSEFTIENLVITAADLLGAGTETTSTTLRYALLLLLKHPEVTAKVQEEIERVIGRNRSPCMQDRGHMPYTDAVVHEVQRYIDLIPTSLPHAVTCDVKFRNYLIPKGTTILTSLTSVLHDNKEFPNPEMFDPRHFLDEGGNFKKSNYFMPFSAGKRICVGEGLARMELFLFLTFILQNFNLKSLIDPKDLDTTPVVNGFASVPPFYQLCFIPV

## COc1ccc(-c2nc3cnc(N(C)C)nc3n(Cc3ccc(F)cc3)c2=O)cc1
[1]
  Potency: > 11.4 µM
[2]
  activity change, negative = inhibition: 102% [activator] (active)
[3]
  activity, negative = inhibition: 126% [activator] (active)
[4]
  Potency: > 9.22 µM
[5]
  Potency: > 46 µM
[6]
  Potency: inactive
[7]
  Potency: inactive
[8]
  Potency: inactive
[9]
  Potency: inactive
[10]
  outcome: inactive

## Cn1cc(-c2nc3cnc(Oc4cccc(Cl)c4)nc3n(C3CC3)c2=O)c2ccccc21
[1]
  Potency: > 11.4 µM
[11]
  Potency: 12.6 µM (active)
[2]
  activity change, negative = inhibition: 6.59%
[3]
  activity, negative = inhibition: 9.54%
[4]
  Potency: > 9.22 µM
[5]
  Potency: > 46 µM
[6]
  Potency: inactive
[8]
  Potency: inactive
[9]
  Potency: inactive
[12]
  Potency: inactive
[10]
  outcome: inactive

## CN1CCN(c2ncnc3ccc(-c4cccnc4)cc23)CC1
[1]
  Potency: > 11.4 µM
[13]
  activity change, negative = inhibition: -5.19%
[2]
  activity change, negative = inhibition: 17%
[3]
  activity, negative = inhibition: 2.81%
[4]
  Potency: > 46 µM
[5]
  Potency: > 46 µM
[6]
  Potency: inactive
[7]
  Potency: inactive
[14]
  Potency: inactive
[15]
  activation: -3.4%
[8]
  Potency: 12.6 µM (active)
[9]
  Potency: 14.1 µM (active)
[12]
  Potency: inactive
[10]
  outcome: inactive

## CCNc1ncc2nc(-c3cccs3)c(=O)n(Cc3cccs3)c2n1
[1]
  Potency: > 11.4 µM
[13]
  activity change, negative = inhibition: 9.95%
[11]
  Potency: 1.26 µM (active)
[4]
  Potency: > 9.22 µM
[5]
  Potency: > 46 µM
[6]
  Potency: inactive
[16]
  Potency: 6.31 µM (active)
[14]
  Potency: inactive
[8]
  Potency: inactive
[9]
  Potency: inactive
[12]
  Potency: inactive
[10]
  outcome: inactive

## COc1cccc(-c2nccc(NCc3ccccc3)n2)c1
[1]
  Potency: > 11.4 µM
[11]
  Potency: 0.501 µM (active)
[2]
  activity change, negative = inhibition: 15.6%
[3]
  activity, negative = inhibition: -13.5%
[4]
  Potency: > 46 µM
[5]
  Potency: > 46 µM
[6]
  Potency: inactive
[16]
  Potency: 3.98 µM (active)
[14]
  Potency: inactive
[17]
  Potency: 7.94 µM (active)
[8]
  Potency: 15.8 µM (active)
[9]
  Potency: 15.8 µM (active)
[12]
  Potency: 25.1 µM (active)
[10]
  outcome: inactive

## COc1cccc(-c2nc(NCc3cccs3)c3ccccc3n2)c1
[1]
  Potency: > 11.4 µM
[13]
  activity change, negative = inhibition: 9.31%
[2]
  activity change, negative = inhibition: -22.6%
[3]
  activity, negative = inhibition: -12.6%
[4]
  Potency: > 46 µM
[5]
  Potency: > 46 µM
[6]
  Potency: inactive
[16]
  Potency: 3.16 µM (active)
[14]
  Potency: inactive
[17]
  Potency: 3.16 µM (active)
[8]
  Potency: 17.8 µM (active)
[9]
  Potency: 15.8 µM (active)
[12]
  Potency: 20 µM (active)
[10]
  outcome: inactive

## COCCn1c(=O)c(-c2cccc(Cl)c2)nc2cncnc21
[1]
  Potency: > 11.4 µM
[11]
  Potency: 0.631 µM (active)
[2]
  activity change, negative = inhibition: 12.1%
[3]
  activity, negative = inhibition: -4.06%
[4]
  Potency: > 9.22 µM
[5]
  Potency: > 46 µM
[6]
  Potency: inactive
[7]
  Potency: inactive
[14]
  Potency: inactive
[8]
  Potency: inactive
[9]
  Potency: inactive
[12]
  Potency: inactive
[10]
  outcome: inactive
